DT40 TDP1 no CPT: qHTS for Inhibitors of human tyrosyl-DNA phosphodiesterase 1 (TDP1): qHTS in cells in absence of CPT. DT40 Tdp1-/- hTDP1 cells, no CPT, ATP luminescence, 48 h. Potency, µM (doses to about 46.2 µM), actives largely listed as inhibitors. 15% of 420,000 active. AID 686978, 2013; further: nearly all actives have a fitted effect of over 55% in size
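Stably hTDP1-transfected Tdp1-null chicken DT40 cells were treated with library compounds minus camptothecin and grown for at least 48 hr at 37 °C, after which cellular ATP was quantified by luminescence.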
HT1080 IDH1KD tx: qHTS for induction of synthetic lethality in tumor cells producing 2HG: qHTS for the HT-1080-IDH1KD cell line; AID 686971, 2013; HT-1080 IDH1 knockdown viability, ATP luminescence, 48 h; 2% of 360,000 active; Potency, µM (doses to about 46.1 µM), most hits filed as cytotoxic
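% activity derives from luminescence (CellTiter-Glo), normalised to DMSO and no-cell wells. HT-1080-IDH1KD cells, 750/well, had 48 h compound exposure at 37 °C.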
HT1080NT lethal: qHTS for induction of synthetic lethality in tumor cells producing 2HG: qHTS for the HT-1080-NT fibrosarcoma cell line. HT-1080-NT fibrosarcoma viability, CellTiter-Glo ATP luminescence, 48 h. Potency, µM (highest dose often 46.1 µM), hits mostly cytotoxic. 1.6% of 360,000 active;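 further: NT is the 2HG producing partner of a matched IDH1 knockdown line; nearly all actives have a fitted effect of over 55% in size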
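Read-out is CellTiter-Glo luminescence after 10 minutes at room temperature, following 48 hours' compound treatment of HT-1080-NT cells (750 cells/well, RPMI, 5% FBS, 37 degrees C).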
DT40 TDP1 CPT: qHTS for Inhibitors of human tyrosyl-DNA phosphodiesterase 1 (TDP1): qHTS in cells in presence of CPT; chicken DT40 Tdp1-/-;hTDP1 cells + 20 nM CPT, ATP luminescence, 48 h; 12% of 420,000 active; Potency, µM (doses to about 46.2 µM), usual class: inhibitors; further: nearly all actives have a fitted effect of over 55% in size
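Cell growth measured by CellTiter-Glo luminescence after a minimum 48 h, 37 C compound exposure with 20 nM CPT in Tdp1-knockout DT40 cells stably expressing hTDP1, seeded 400/well; qHTS titration format.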
IL-1B inflam inh: qHTS for Inhibitors of Inflammasome Signaling: IL-1-beta AlphaLISA Primary Screen; THP-1 LPS/ATP IL-1B secretion, AlphaLISA, 16 h; active compounds read low; activity change, % at 57.5 µM; 4.7% of 360,000 active; in the data active means activity change below about -50%; inconclusive means mostly about -30% to -49%
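THP-1 cells pretreated 1 hr with compounds (up to 57.5 uM final), then stimulated with LPS (250 ng/mL final) plus ATP (1.25 mM final); secreted IL-1B measured by AlphaLISA after 16 hr, decreased signal indicating inhibition.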
Hits are given with their value; 0 = inactive; ? = inconclusive; - = no result given; [ ] = dose if it differs, or a comment. Rows were chosen to be rich in hits. Some 19% of all compounds tested hit in one or more screens of this group. Unless noted, the call rests on the fitted dose curve; in most records, active means well fitted curve in the direction sought with a large enough effect; inconclusive means small, poorly fitted or top-dose-only effect, or another doubt; inactive means no such curve, though single readings can be large; an effect the other way counts as inactive or inconclusive.

SMILES	DT40 TDP1 no CPT	HT1080 IDH1KD tx	HT1080NT lethal	DT40 TDP1 CPT	IL-1B inflam inh
CC(=O)c1cccc(NS(=O)(=O)c2ccc(N/C=C\C(=O)c3ccc(F)cc3)cc2)c1	10µM	0	0	13µM	?
CSc1nc(SCC(=O)NCC2CCCO2)c2c3c(sc2n1)CN(C)CC3 (stereo unspecified)	0	0	0	0	0
Cc1cccc(OCC(=O)Nc2ccc(S(=O)(=O)N(Cc3ccccc3)c3ccccc3)cc2)c1	3.3µM	-	-	10µM	-
Cc1ccc(S(=O)(=O)c2ccc([N+](=O)[O-])o2)cc1	0.18µM	2.6µM	7.3µM	0.033µM	-100
CC(C)c1c(C(=O)N(C)Cc2cccc3ncccc23)cnn1-c1nccc(-c2ccco2)n1	14.6µM	-	-	0[9.04 µM]	-
CCOC(=O)C1=C(C)N=C2SC(C(=O)OC)=CC(=O)N2C1c1cccc(OC)c1 (stereo unspecified)	?	0	0	?	0
COC(=O)c1ccc(-c2ccc(CNCC(O)c3ccccc3)o2)cc1 (stereo unspecified)	?	0[9.24 µM]	0	?	0
CCOC(=O)C1CCN(C(=O)c2ccc3c(c2)NC(=O)/C(=C\c2cccc(C)c2)S3)CC1	18µM	0	0	?	0
CN1CCCN(C(c2ccccc2)c2ccc(Cl)cc2)CC1 (stereo unspecified)	6µM	18µM	18µM	?	0
CCN(CC)c1ccc(/C=N/NC(=O)c2cccc(S(=O)(=O)Nc3ccccc3OC)c2)cc1	0	?	0	0	0
Cc1nc(N2CCN(Cc3ccccc3)CC2)c(C#N)c2c1COC(C)(C)C2	26µM	0	0	?	0
OC(COCc1ccc(Cl)cc1)CN1CCN(c2ccccn2)CC1 (stereo unspecified)	?	0	0	0	0
O=C(C1CCCN(S(=O)(=O)c2ccccc2)C1)N1CCCc2ccccc21 (stereo unspecified)	18µM	0	0	?	0
COc1ccc(-c2cccc(CCC(=O)N3CCN(c4cc(C)ccc4C)CC3)c2)cc1	?	0	0	?	0
Cc1ccccc1NC(=O)c1c(C)oc2ccc(O)c(CN3CCCCCC3)c12	21µM	-	-	23µM	-
CCCc1cc(=O)[nH]c(SCC(=O)Nc2ccc(Cl)c(S(=O)(=O)N3CCOCC3)c2)n1	0	0	0	0	0
Cn1nc(-c2ccc(Cl)cc2)c2cc(C(=O)NCCCN3CCCC3)sc21	23.1µM	?	?	?	-88.7
C=CCc1c(C)nc2nc(SCC(=O)Nc3ccc(OCC)cc3)nn2c1C	0	-	-	0	-
CCNc1nc(NC(C)(C)C)nc(Oc2ccc(=O)n(-c3ccccc3)n2)n1	20.6µM	0	0	16.4µM	0
COc1ccc(S(=O)(=O)N2CCCCCC2)cc1NC(=O)c1c2c(nc3ccccc13)CCN(Cc1ccccc1)C2	?	0	0	16.4µM	0
COc1ccc(C(C#N)=Cc2ccccc2OC)cc1	5.17µM	?	?	6.51µM	0
Cc1ccc(C(=O)C(C)OC(=O)Cc2n[nH]c(=O)c3ccccc23)cc1 (stereo unspecified)	18µM	0	0	12µM	0
CCNC(=S)N=Nc1c(O)[nH]c2ccc([N+](=O)[O-])cc12	4.1µM	5.8µM	0	3.3µM	0
CCOc1ccc(NS(=O)(=O)c2ccc(NC(=O)c3cccnc3)c(OC)c2)cc1	0	0	0	0	0
COc1ccc(/C=N/n2cnnc2)cc1Br	0	0	0	0	-
SMILES	DT40 TDP1 no CPT	HT1080 IDH1KD tx	HT1080NT lethal	DT40 TDP1 CPT	IL-1B inflam inh
COc1ccc(/C=C/C(=O)Nc2ccccc2C(F)(F)F)cc1OC	0	0	0	0	0
COc1cc(/C=C/c2onc(C)c2[N+](=O)[O-])cc(OC)c1OC	0	0	0	0	0
Fc1ccc(-c2noc3ncnc(NCCc4ccccc4)c23)cc1	16µM	-	-	?	-
COc1cccc(/C=N/NC(=O)c2[nH]nc3c2CCc2ccccc2-3)c1	4.11µM	2.06µM	3.66µM	4.11µM	-
C/C(=N\N)c1c(-c2ccccc2)c2cc(C)ccc2[nH]c1=O	0	0	0	0	0
O=C1c2ccccc2[C@@H]2C[C@@H](O)[C@H](Nc3ccccc3-c3ccccc3)CCN12	18µM	0	0	?	0
COc1ccc(Nc2nnc(SCC3CCCCO3)s2)cc1 (stereo unspecified)	0	0	0	0	0
CC(C)(C)c1ccc(C(=O)Nc2ccc(Oc3cccnc3)nc2)cc1	13µM	?	0	?	-73
CCOc1ccccc1-c1nnc(SCC(=O)NC2(C#N)CCCC2)o1	0	0	0	0	0
Oc1ccc(Nc2nc3ccccc3nc2Nc2ccc(O)cc2)cc1	2.31µM	11.6µM	23.1µM	1.64µM	0
CCCc1nc(SCC(=O)Nc2cc(C)on2)c2c(=O)n(C)c(=O)n(C)c2n1	?	0	0	?	0
O=c1cc(-c2ccccc2)oc2c1CCCC2	?	0	0	?	0
CCc1cc2c(=O)[nH]c(N3CCCC3)nc2s1	0	0	0	0	0
CCC1CCCCN1S(=O)(=O)c1ccc(C(=O)Nc2nnc(-c3ccccc3Cl)o2)cc1 (stereo unspecified)	6.5µM	8.2µM	?	5.2µM	0
Cc1ccc(NC(=O)c2cnccn2)cc1S(=O)(=O)N(C)C	0	0	0	0	0
COc1ccc(NC(=S)NC(NC(=O)c2ccccc2Cl)C(Cl)(Cl)Cl)c([N+](=O)[O-])c1 (stereo unspecified)	?	0[9.24 µM]	?	?	-87
CC(=O)c1cccc(NS(=O)(=O)c2ccc(N/C=C/C(=O)c3ccc(F)cc3)cc2)c1	18µM	?	?	12µM	-76
COc1ccc(N(C(=O)c2snc(C(N)=O)c2N)C(C(=O)NCc2ccccc2)c2ccc(O)cc2)cc1OC (stereo unspecified)	?	0	0	0	0
O=C(OCC1CCCO1)c1ccc2c(c1)N(Cc1ccccc1Cl)C(=O)c1ccccc1S2(=O)=O (stereo unspecified)	0	-	-	0	-
O=C(OCc1ccccc1)/C(=C(\O)c1ccccc1Br)c1ccc(-c2ccccc2)cn1	?	0	0	0	0
CCCc1c(C)c2cccc(C)c2[nH]c1=O	?	0	0	?	0
CC(C)(C)CC(=O)OCC(=O)[C@@]12OC(C)(C)O[C@@H]1C[C@H]1[C@@H]3CCC4=CC(=O)C=C[C@]4(C)[C@@]3(F)[C@@H](O)C[C@@]12C	0	-	-	0	-
COc1cc(C#Cc2c(-c3cncn3C)n(C)c3ccc(-c4ccc5cc[nH]c5c4)cc23)cc(OC)c1	?	0	?	18µM	0

High-throughput results as filed in PubChem.
